Consider 7 compounds from PubChem BioAssay (NCI).

Test systems include NCI-H23 lung; NCI-H226 lung; NCI-H322M lung; HOP-62 NSCLC; NCI-H460 lung; HOP-92 NSCLC; NCI-H522 lung; A549/ATCC NSCLC; 786-0 renal; COLO 205 colon; DU-145 prostate; K-562 leukemia; MALME-3M melanoma; MDA-MB-231 breast; RXF 393 renal; SF-268 CNS; SF-295 CNS; SF-539 CNS; UACC-257 melanoma; M14 melanoma.
Holding throughout (experiment): NCI-60 one-dose screen, 48 h (100 = growth as untreated, 0 = no growth, -100 = all killed)
What all share (conditions): 10 µM unless noted

SMILES strings stand for the structures. The panel holds about 83,000 compounds, 20% with a hit somewhere; the sample as a whole holds those more often.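 96-well plates, one dose, 48 hours. Percent growth reported; active if below 10.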 Unmarked numbers belong to inactive results. Active and inactive are the calls of the source.

For `CC(C)[C@@H]1CC[C@@H]2[C@@H]1[C@H](OC(=O)/C=C/c1ccccc1)[C@]1(C(C)C)C[C@@H](OC(=O)CO)[C@@]2(C)O1`, the growth was 83.1% in the test with NCI-H23 lung; 63.2% with NCI-H226 lung; 105% in the test with NCI-H322M lung; 87.4% in the test on HOP-62 NSCLC; 89.3% in the test on NCI-H460 lung; 68.6% in the test on HOP-92 NSCLC. Further, the growth in the test with NCI-H522 lung was 65.9%; in the test on A549/ATCC NSCLC, 71.4%; in the test with 786-0 renal it was 78.1%; with COLO 205 colon it was 84.6%; in the test with DU-145 prostate, 86%; in the test on K-562 leukemia, 78.3%. Further, the growth is 80.3% with MALME-3M melanoma; 77.7% in the test on MDA-MB-231 breast; 23.4% in the test with RXF 393 renal; 56.8% in the test on SF-268 CNS; 92.2% with SF-295 CNS; 97.1% in the test on SF-539 CNS. The results for the growth with UACC-257 melanoma and in the test on M14 melanoma were 84.1% and 95.8%, respectively.
Turning to `Cc1ccc(N)cc1CN1C(=O)c2ccccc2C1=O`, the growth was 105% in the test with NCI-H23 lung; 93.1% with NCI-H226 lung; 104% in the test with NCI-H322M lung; 97.1% in the test with HOP-62 NSCLC; 105% in the test on NCI-H460 lung; 86.9% in the test on HOP-92 NSCLC. Also, the growth is 58.5% with NCI-H522 lung; 105% with A549/ATCC NSCLC; 98.5% in the test on 786-0 renal; 105% with COLO 205 colon; 105% in the test on DU-145 prostate; 105% in the test with K-562 leukemia. The growth in the test with MALME-3M melanoma was 101%; in the test with MDA-MB-231 breast, 106%; in the test on RXF 393 renal, 102%; in the test on SF-268 CNS it was 121%; in the test with SF-295 CNS, 118%; in the test on SF-539 CNS, 107%. In addition, the results for the growth in the test with UACC-257 melanoma and with M14 melanoma were 100% and 96.9%, respectively.
As to `CN1CCN(c2ccc(OC(F)(F)F)c(Nc3ncc4c(n3)-c3c(c(C(N)=O)nn3CCO)CC4)c2)CC1`, the growth in the test on NCI-H23 lung is 26%; with NCI-H226 lung, 57.8%; in the test with NCI-H322M lung it was 58.1%; in the test with HOP-62 NSCLC, 5.17% (active); in the test on NCI-H460 lung, 5.8% (active); in the test on HOP-92 NSCLC, 25.8%. In addition, the growth is -22% (active) in the test with NCI-H522 lung; 9.12% (active) with A549/ATCC NSCLC; 17% in the test with 786-0 renal; -15.4% (active) with COLO 205 colon; 10.2% in the test with DU-145 prostate; 8.71% (active) with K-562 leukemia. For the same compound, the growth in the test with MALME-3M melanoma was 83.6%; in the test with MDA-MB-231 breast, 32.1%; in the test on RXF 393 renal, 32.9%; with SF-268 CNS, 35.6%; with SF-295 CNS, 33.4%; in the test with SF-539 CNS, 3.87% (active). Further, the growth with UACC-257 melanoma is 47.6%; in the test on M14 melanoma, 10.2%.
Take `CN1CCN(c2nc(C3=C(c4c[nH]c5ccccc45)C(=O)NC3=O)c3ccccc3n2)CC1`: the growth is 70.1% in the test on NCI-H23 lung; 73.8% in the test on NCI-H226 lung; 29.2% in the test with NCI-H322M lung; 44.3% with HOP-62 NSCLC; 87.5% with NCI-H460 lung; 80.7% in the test with HOP-92 NSCLC. Moreover, the growth with NCI-H522 lung is 68%; in the test on A549/ATCC NSCLC, 51.7%; in the test with 786-0 renal, 92.8%; in the test on COLO 205 colon it was -2.65% (active); in the test on DU-145 prostate, 90.5%; in the test with K-562 leukemia it was 66.5%. The growth with MALME-3M melanoma is -12.8% (active); in the test with MDA-MB-231 breast it was 70.6%; in the test with RXF 393 renal, 120%; with SF-268 CNS, 95.1%; with SF-295 CNS it was 98.7%; with SF-539 CNS, 92.2%. Besides, the results for the growth with UACC-257 melanoma and in the test on M14 melanoma were -20% (active) and 12.2%, respectively.
On to `CCCCCC(=O)OCc1ccc(Cl)c(Cl)c1`, for which the growth with NCI-H23 lung is 96.2%; in the test with NCI-H226 lung it was 100%; in the test with NCI-H322M lung, 96.3%; with HOP-62 NSCLC it was 101%; in the test with NCI-H460 lung it was 107%; in the test on HOP-92 NSCLC, 109%. Moreover, the growth in the test on NCI-H522 lung was 97.5%; in the test on A549/ATCC NSCLC, 103%; in the test on 786-0 renal it was 104%; in the test on COLO 205 colon, 106%; in the test on DU-145 prostate, 105%; with K-562 leukemia it was 98.8%. Moreover, the growth is 90.4% in the test on MALME-3M melanoma; 110% in the test with MDA-MB-231 breast; 116% with RXF 393 renal; 99.3% with SF-268 CNS; 108% with SF-295 CNS; 105% with SF-539 CNS. Moreover, the growth in the test on UACC-257 melanoma is 103%; in the test with M14 melanoma it was 104%.
As to `CC1(O)CC(c2nc(-c3ccc4ccc(-c5ccccc5)nc4c3)c3c(N)nccn23)C1` (stereo not given), the growth was 33.9% with NCI-H23 lung; 36.1% with NCI-H226 lung; 0.394% (active) in the test with NCI-H322M lung; 28.6% in the test on HOP-62 NSCLC; 25.2% in the test with NCI-H460 lung; -13.2% (active) in the test on HOP-92 NSCLC. The growth in the test with NCI-H522 lung was 31.3%; in the test with A549/ATCC NSCLC, 33.5%; in the test with 786-0 renal it was 43.8%; in the test with COLO 205 colon, -22.2% (active); with DU-145 prostate it was 34.1%; with K-562 leukemia, 36.9%. The growth with MALME-3M melanoma was 30.4%; with MDA-MB-231 breast it was 28.7%; in the test on RXF 393 renal, 2.73% (active); in the test with SF-268 CNS, 44.1%; in the test on SF-295 CNS it was 46.7%; in the test with SF-539 CNS it was -2.47% (active). Moreover, the growth in the test on UACC-257 melanoma is 25.7%; with M14 melanoma, 42.5%.
With `COc1ccc2c(OCc3nnc4ccc(-c5ccccc5)nn34)ccnc2c1`, the growth is 70.2% [2.5 µM] in the test with NCI-H23 lung; 84.7% [2.5 µM] with NCI-H226 lung; 92% [2.5 µM] in the test on NCI-H322M lung; 77.5% [2.5 µM] in the test with HOP-62 NSCLC; 110% [2.5 µM] with NCI-H460 lung; 98.7% [2.5 µM] in the test with HOP-92 NSCLC. Further, the growth in the test on NCI-H522 lung is 85.8% [2.5 µM]; in the test with A549/ATCC NSCLC it was 94.1% [2.5 µM]; with 786-0 renal, 93.7% [2.5 µM]; with COLO 205 colon, 95.3% [2.5 µM]; in the test on DU-145 prostate, 109% [2.5 µM]; in the test with K-562 leukemia, 93.1% [2.5 µM]. For the same compound, the growth was 97.8% [2.5 µM] in the test on MALME-3M melanoma; 106% [2.5 µM] with MDA-MB-231 breast; -13.9% [2.5 µM] (active) in the test on RXF 393 renal; 109% [2.5 µM] in the test on SF-268 CNS; 63.4% [2.5 µM] in the test on SF-295 CNS; 95.1% [2.5 µM] with SF-539 CNS. Further, the figures for the growth with UACC-257 melanoma and with M14 melanoma were 120% [2.5 µM] and 104% [2.5 µM], respectively.
